# Compound activity as filed in PubChem BioAssay.
# GPR151 activ: human GPR151 activation. activation, % at 11.2 µM. 650,000 tested, 1% active. PathHunter beta-arrestin GPR151 cells, luminescence. Q8TDV0; in the data active = activation above about 4.9%;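 also: 0% = median of compound wells and 100% = cells with positive control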
# Target sequence (Q8TDV0 whole entry, looked up): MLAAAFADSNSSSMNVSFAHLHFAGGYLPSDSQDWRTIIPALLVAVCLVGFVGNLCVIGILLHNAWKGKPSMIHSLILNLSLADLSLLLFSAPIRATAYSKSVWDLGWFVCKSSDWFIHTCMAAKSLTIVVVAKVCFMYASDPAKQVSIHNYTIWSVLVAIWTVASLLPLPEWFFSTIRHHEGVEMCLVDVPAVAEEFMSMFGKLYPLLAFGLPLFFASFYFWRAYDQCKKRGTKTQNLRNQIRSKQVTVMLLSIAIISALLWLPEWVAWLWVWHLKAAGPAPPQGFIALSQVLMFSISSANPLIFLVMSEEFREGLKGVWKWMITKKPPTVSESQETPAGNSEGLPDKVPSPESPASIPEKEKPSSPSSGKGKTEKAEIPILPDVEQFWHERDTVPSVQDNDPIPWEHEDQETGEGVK
# MITF primary: blocks human microphthalmia-associated transcription factor. inhibition, % at 2.6 µM. 650,000 tested, 0.91% active. AlphaScreen MITF homodimerization, bead proximity signal. O75030; in the data active = inhibition above about 50%;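 also: 0% = vehicle wells with protein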
# TEAD-YAP block: TEAD-YAP interaction inhibition. HEK-TIYL cells, TEAD-Gal4/YAP UAS-luciferase luminescence. inhibition, % at 9.12 µM. 640,000 tested, 1.4% active. AID 1259422; in the data active = inhibition above about 32%;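 also: 0% = median of test compound wells and 100% = reference inhibitor wells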
# FBW7 activator: human FBW7 E3 ligase activation, primary screen; AlphaScreen FBW7–phospho-cyclin E peptide binding, activator screen; normalized activity (activation), % at 26.1 µM; 650,000 tested, 0.13% active; in the data active = normalized activity above about 1.9%;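 also: purified mutant Fbw7 with reduced substrate affinity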
# * hit, by the source's call; ! = a repeat was not active. Hits are enriched below; roughly 3.5% of the tested compounds scored in any of these assays.
SMILES,GPR151 activ,MITF primary,TEAD-YAP block,FBW7 activator
CN(C)c1ccc(Nc2ncnc3ccc(Br)cc23)cc1,1,-1,34*,0
CC(CS(=O)(=O)c1ccc2ccccc2c1)N1CCCCC1 (stereo not drawn),1,-6,33*,0
COc1ccc(/C=C2\SC(=S)NC2=O)cc1O,-2,6,-4,0
CC1(C)CC(=O)C2=C(C1)Nc1ccccc1N(C(=O)Nc1ccc(Cl)c(Cl)c1)C2c1ccco1 (stereo not drawn),-2,23,3,0
O=C(CSCc1ccc(Cl)cc1)Nc1ccc(C(=O)O)cc1,-1,16,3,0
COc1cccc(C(=O)/C=C\Nc2ccc(Br)cc2)c1,-9,-14,54*,0
CC(=O)Nc1ccc(NC(=O)c2cc(C)nc3ccc(C)cc23)cc1,1,-9,35*,0
O=C1CCCC2=C1C(c1cccc(F)c1Br)n1c(nc3ccccc31)N2 (stereo not drawn),1,13,36*,0
CCn1c(-c2csc3c2CCC(C)C3)n[nH]c1=S (stereo not drawn),0,2,10,0
O=C(CCc1nnc(Cc2cccc(C(F)(F)F)c2)o1)NC1CCCC1,-1,-3,-65,0
Cc1ccc(C2C(C(=O)c3ccc(C)o3)=C(O)C(=O)N2c2ncccn2)cc1 (stereo not drawn),2,14,1,0
Cc1cc(C)c(C(=O)CC2(O)C(=O)Nc3ccc(Br)cc32)c(C)c1 (stereo not drawn),0,9,6,0
CC(C)(C)c1nnc(N/N=C/c2ccccc2O)[nH]c1=O,1,96*,82*,0
N=C(N)c1ccc(OCCCCCOc2ccc(C(=N)N)cc2)cc1,2,-20,44*!,0
O=C1c2ccncc2C(=O)C1c1ccc2ccccc2n1 (stereo not drawn),-2,5,-45,0
O=C1CSc2ccc(C(=O)NC3CCCc4ccccc43)cc2N1 (stereo not drawn),-1,2,58*,0
COc1ccc(C(=O)NNC(=S)NCc2ccccc2)cc1,1,23,2,0
Cc1ccc(C(=O)Nc2ccc3c(c2)OCCO3)c(C)c1,-5,2,89*,0
C=CCN1/C(=C/c2cccc[n+]2C)Sc2ccccc21,2,5,77*,0
COc1cc(OC)cc(C(=O)Nc2ccc(N3CCN(C(=O)C(C)C)CC3)cc2)c1,-1,-2,47*,0
CCC(Sc1nc2ccsc2c(=O)n1CCC(C)C)C(=O)Nc1ccc2c(c1)OCO2 (stereo not drawn),-1,-4,-1,0
CCOC(=O)C1CCCN(S(=O)(=O)c2cc(C(=O)Nc3ccc(Oc4ccccc4)cc3)ccc2F)C1 (stereo not drawn),-1,8,53*,0
COc1cc(OC)c2c(c1)C1C=CCC1C(c1ccc(OC)c([N+](=O)[O-])c1)N2 (stereo not drawn),1,12,2,0
CSc1ccc(CNC(C)(C)CO)cc1,0,12,7,0
COC(=O)c1cccc(-n2c(C)cc(/C=C(/C#N)C(=O)NCc3ccco3)c2C)c1,0,18,21,0
SMILES,GPR151 activ,MITF primary,TEAD-YAP block,FBW7 activator
O=C(c1nccs1)C1CCN(C(=O)C2(c3ccc(Cl)cc3)CC2)CC1,-1,2,-5,0
O=C1CC(c2ccccc2)CC2=C1C(c1cc3c(cc1[N+](=O)[O-])OCO3)Nc1ccccc1N2 (stereo not drawn),1,-2,-35,0
COc1cc(OC)c(S(=O)(=O)Nc2ccc3c(c2)OCCO3)cc1NC(C)=O,0,3,35*,0
COc1ccccc1NC(=O)Nc1nnc(CSCc2cccc(C)c2)s1,0,0,5,0
CC(=O)c1ccc(N=Nc2ccc3nonc3c2N)cc1,0,13,50*,1
FC(F)Oc1ccccc1C1C=C(c2cccnc2)Nc2ncnn21 (stereo not drawn),-2,3,9,0
O=C(O)c1ccccc1SCC1CCCO1 (stereo not drawn),-1,7,-9,0
COc1ccc(C(=O)COc2cccc3c(=O)n(C)ccc23)cc1,3,-3,48*,0
CCCCOc1ccc(CO)cc1OC,1,1,-5,2.1*
O=C1OC(c2cc(Cl)ccc2Cl)=N/C1=C\c1ccccc1F,0,19,-8,0
COc1ccc(-c2nnc3ccc4ccccc4n23)cc1[N+](=O)[O-],1,8,-3,0
O=C(COc1ccc(Br)cc1)OCc1ccccc1,-1,7,-4,1.9*
O=C(Cn1c2ccccc2c(=O)c2ccccc21)N/N=C/c1ccccc1O,1,15,45*,0
Cc1ccc(C2=N/C(=C\c3ccccc3OC(=O)c3ccc(Br)cc3)C(=O)O2)cc1,0,-7,37*,0
CCOC(=O)c1cnc2ccc(OCC)cc2c1Nc1cccc(OC)c1,0,3,-1,0
NC1=NC(=O)/C(=C/c2cc(Cl)cc(Cl)c2O)S1,0,12,1,1
CC(C)(C)c1ccc(NC(=O)Nc2ccccc2[N+](=O)[O-])cc1,-1,11,62*,0
COc1ccccc1NC(=O)CN1CCN(CC(=O)Nc2ccccc2OC)CC1,-2,-29,0,0
Cc1ccc(NC(=O)C(=O)NCC(c2ccc3c(c2)OCO3)N2CCN(C)CC2)cc1 (stereo not drawn),1,-7,-9,0
CCCS(=O)(=O)c1ncc(Cl)c(C(=O)Nc2ccc(OC)cc2)n1,-2,16,34*,1
FC(F)(F)c1ccc(Cn2cnc3c(NCc4ccccc4)nc(Nc4ccc(N5CCOCC5)cc4)nc32)cc1,0,12,6,0
CCOc1ccc(CN2CCN(C(=O)c3ccccc3F)CC2)cc1,0,30,40*,0
S=C(c1cn(CCOc2ccccc2)c2ccccc12)N1CCCC1,0,-2,-9,0
Cc1cnc(-c2csc3ccccc23)nc1Nc1ccc(Oc2ccccc2)cc1,-1,-6,-9,0
Cc1ccc(C(=O)N/C(=C/c2cccc([N+](=O)[O-])c2)C(=O)NC(CC(C)C)C(=O)O)cc1 (stereo not drawn),1,3,0,0
COCCNC(=O)c1oc2ccc3c(c2c1C)C(=O)CC1(CCCCC1)O3,0,-3,0,0
FC(F)(F)c1cccc(NC(=S)N(CCN2CCCCCC2)Cc2ccco2)c1,0,-1,4,0
CCOc1ccc(C2C(C#N)=C(N)N(c3ccc(C)cc3)C3=C2C(=O)CCC3)cc1 (stereo not drawn),0,-9,57*,0
Cc1cc(C)c(S(=O)(=O)Nc2ccc3c(c2)CCCN3C(=O)C(C)C)cc1C,1,-7,2,2.0*
O=C(CSc1nc2c(c(=O)[nH]1)CCC2)Nc1ccc(Cl)cc1,0,3,-4,0
